Measurements from PubChem BioAssay AID939 (National Center for Advancing Translational Sciences (NCATS), 2007).
Results filed as inconclusive are left out. Active and inactive are the calls of the source. Calls come from the whole dose curve; as a rule, active = well fitted activation curve with a large enough effect in the main read-out, with a control signal flat; inconclusive = small, poorly fitted or top-dose-only effect, or effect the other way, or a change in a side signal; inactive = no such curve, though single readings can be large or run the other way.

Legend:
[1] = Confirmation Concentration-Response Assay for Agonists of the Thyroid Stimulating Hormone Receptor; settings: HEK293 TSHR-CNG cells, membrane potential dye, cAMP; measured here: parental HEK293 counter-screen max; for activation: % of control where 0% means no effect
Outline: (§1)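 A cyclic nucleotide gated channel serves as cAMP sensor in HEK 293 cells stably carrying TSHR, with depolarization detected by fluorescent dye at 590 nm after 30 min compound. Parental cells lacking TSHR run alongside.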

[2] = molecular target: Thyrotropin receptor (Homo sapiens) (UniProt P16473); test: as above; settings: HEK293 TSHR-CNG cells, membrane potential dye, cAMP; series mostly up to 25.6 µM
Outline: as §1
Potency is the fitted concentration of half-maximal effect.

Chain of Thyrotropin receptor (Homo sapiens) (P16473 whole entry, looked up): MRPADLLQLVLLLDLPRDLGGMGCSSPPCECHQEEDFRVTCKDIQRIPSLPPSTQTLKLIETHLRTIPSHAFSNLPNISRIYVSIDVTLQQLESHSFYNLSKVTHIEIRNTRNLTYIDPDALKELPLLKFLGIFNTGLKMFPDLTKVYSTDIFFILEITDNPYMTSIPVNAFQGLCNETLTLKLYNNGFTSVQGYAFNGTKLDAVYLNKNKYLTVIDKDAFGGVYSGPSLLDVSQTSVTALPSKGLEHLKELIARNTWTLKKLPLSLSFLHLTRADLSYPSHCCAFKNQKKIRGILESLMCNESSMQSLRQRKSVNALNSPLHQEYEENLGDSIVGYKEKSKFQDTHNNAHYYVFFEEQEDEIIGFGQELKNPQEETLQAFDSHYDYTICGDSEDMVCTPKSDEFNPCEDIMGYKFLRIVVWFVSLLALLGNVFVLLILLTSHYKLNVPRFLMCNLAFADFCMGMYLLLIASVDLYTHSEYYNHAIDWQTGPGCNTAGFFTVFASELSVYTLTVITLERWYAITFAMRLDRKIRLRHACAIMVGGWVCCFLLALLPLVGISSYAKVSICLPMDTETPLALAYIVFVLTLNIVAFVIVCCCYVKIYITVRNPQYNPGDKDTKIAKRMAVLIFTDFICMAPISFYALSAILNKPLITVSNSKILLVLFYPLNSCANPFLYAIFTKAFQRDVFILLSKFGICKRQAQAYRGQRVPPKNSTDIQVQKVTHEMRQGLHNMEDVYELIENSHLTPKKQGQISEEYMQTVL

Q: Which max response [1] does the source give for `CC(c1ccco1)N(C(=O)c1ccc(Cl)s1)c1ccccn1` (stereo unspecified) here?
A: The max response was 8.8%.

Q: What about the Potency [2] of the same compound?
A: The Potency was 7.94 µM (active).

Q: With `CCOC(=O)c1ccc(NC(=O)c2ccc(CN3CCOCC3)cc2)cc1` as the compound, how does the max response [1] read?
A: Its max response is 11%.

Q: And the Potency [2]?
A: Its Potency is “inactive”.

Q: For `Cc1oc(-c2cccc(Cl)c2)nc1CN1CCCC(C(=O)NC(C)c2ccc3c(c2)OCCO3)C1` (stereo unspecified), which max response [1] is on record?
A: The max response was 8.77%.

Q: And the Potency [2]?
A: Its Potency is “inactive”.
